# Source: PubChem BioAssay (EPA / NIEHS)
# Calls of active or inactive are those of the source. How the source made its calls: active means hit-call score of the fitted dose curve at least 0.9, where 1 is the maximum; inactive means score below 0.9.
# Read-out: not listed separately
# Assay: BSK_BE3C_SRB: Viability Assessment in the BioMAP Diversity Plus: BE3C Assay (AID 2283028);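 further: measured 24 h after chemical dosing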;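 on AC50: fitted both ways so AC50 may mark signal gain or loss versus DMSO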
# Details: primary human bronchial epithelial cells
# Outline: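 Cytotoxicity read-out: SRB (0.1%) staining of TCA-fixed (10%) human lung bronchial epithelial cells, absorbance 560 nm, 24 h post-dosing. Curves fitted both directions relative to DMSO.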
SMILES,outcome,AC50
CS(=O)(=O)c1ccc([C@@H](C[C@H]2CCC(=O)C2)C(=O)Nc2cnccn2)cc1Cl,inactive,
O=C(O)CN(CC(=O)O)CC(=O)O,inactive,
CC1(C)C(=O)NC(=O)N1CO,inactive,
CC(C)c1cccc(C(C)C)c1NC(=O)NS(=O)(=O)c1cc(C(C)(C)O)co1,inactive,
CCCC(=O)O,inactive,
C=CCCCCCCCCCCCC,inactive,
CCCCC(CC)COP(=O)(OCC(CC)CCCC)OCC(CC)CCCC (centres undefined),inactive,
NC1CCCCC1,inactive,
CC(=O)CC(c1ccccc1)c1c(O)c2ccccc2oc1=O (centres undefined),inactive,
C=CCc1ccc(OC)c(OC)c1,inactive,
CC(C)OC(=O)C(C)(C)Oc1ccc(C(=O)c2ccc(Cl)cc2)cc1,inactive,
CCCCCCCCCC[N+](C)(C)[O-],inactive,
CCCCCCCC(=O)OC,inactive,
Oc1ccc(O)cc1,inactive,
CSc1ccc(Oc2ccc(S(N)(=O)=O)cc2CN(C)C)cc1C,inactive,
CCc1cc(C2=C(C(=O)O)N(c3ccccc3C(F)(F)F)S(=O)(=O)c3ccccc32)cc2c1OCO2,inactive,
NCCOCCOCCN,inactive,
S=c1[nH]c2ccccc2s1,inactive,
O=C(N[C@@H](c1ccccc1)[C@@H]1CCCCN1)c1cccc(C(F)(F)F)c1Cl,,34.3 µM (active)
O=C1CCCCC1,inactive,
Cc1ccc(C(C)(C)C)c(O)c1,inactive,
CCN(CC)CCOc1ccc(C(=C(Cl)c2ccccc2)c2ccccc2)cc1,,27.8 µM (active)
CCCCC(CC)CO (centres undefined),inactive,
CC(=O)O[C@]1(C(C)=O)CC[C@H]2[C@@H]3C=C(Cl)C4=CC(=O)[C@@H]5C[C@@H]5[C@]4(C)[C@H]3CC[C@@]21C,inactive,
COc1ccc(OC(F)(F)F)cc1CN[C@H]1CCCN[C@H]1c1ccccc1,inactive,
CC(COCC(C)OC(=O)c1ccccc1)OC(=O)c1ccccc1 (centres undefined),inactive,
Cc1occc(=O)c1O,inactive,
O=C(O)c1[nH]n(-c2ccc(S(=O)(=O)O)cc2)c(=O)c1N=Nc1ccc(S(=O)(=O)O)cc1,inactive,

# Read-out: Thrombomodulin, THBD (gene 7056)
# Assay: BSK_3C_Thrombomodulin: BioMAP Diversity Plus: 3C Assay for Thrombomodulin Biomarker Activity (AID 2283029)
# Details: primary human endothelial cells (HUVEC); actives raise or lower the signal
# Outline: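 Endothelial cells from umbilical vein are dosed with test chemical and incubated 24 h. Thrombomodulin is then quantified by ELISA, with DMSO serving as negative control and activity baseline.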
SMILES,outcome,AC50
O=C(O)CN(CC(=O)O)CC(=O)O,inactive,
CC1(C)C(=O)NC(=O)N1CO,inactive,
CC(C)c1cccc(C(C)C)c1NC(=O)NS(=O)(=O)c1cc(C(C)(C)O)co1,inactive,
CCCC(=O)O,inactive,
C=CCCCCCCCCCCCC,inactive,
NC1CCCCC1,inactive,
C=CCc1ccc(OC)c(OC)c1,inactive,
CCCCCCCCCC[N+](C)(C)[O-],inactive,
Oc1ccc(O)cc1,inactive,
CSc1ccc(Oc2ccc(S(N)(=O)=O)cc2CN(C)C)cc1C,inactive,
CCc1cc(C2=C(C(=O)O)N(c3ccccc3C(F)(F)F)S(=O)(=O)c3ccccc32)cc2c1OCO2,,10.2 µM (active)
NCCOCCOCCN,inactive,
O=C1CCCCC1,inactive,
CC(=O)[C@@]1(O)CC[C@H]2[C@@H]3CCC4=CC(=O)CC[C@]4(C)[C@H]3CC[C@@]21C,inactive,
CC(=O)O[C@]1(C(C)=O)CC[C@H]2[C@@H]3C=C(Cl)C4=CC(=O)[C@@H]5C[C@@H]5[C@]4(C)[C@H]3CC[C@@]21C,inactive,
CC(COCC(C)OC(=O)c1ccccc1)OC(=O)c1ccccc1 (centres undefined),inactive,
O=C(O)c1[nH]n(-c2ccc(S(=O)(=O)O)cc2)c(=O)c1N=Nc1ccc(S(=O)(=O)O)cc1,inactive,

# Read-out: Urokinase-type plasminogen activator receptor (uPAR), PLAUR (gene 5329)
# Assay: BSK_4H_uPAR: BioMAP Diversity Plus: 4H Assay for Urokinase-type plasminogen activator receptor (uPAR) Biomarker Activity (AID 2283030)
# Details: primary human endothelial cells (HUVEC); actives raise or lower the signal
# Outline: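 uPAR level read by ELISA on HUVEC cultures (BioMAP 4H) 24 h post-dosing, analyzed for gain or loss relative to DMSO. Parallel SRB staining assessed overt cytotoxicity.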
SMILES,outcome,AC50
CS(=O)(=O)c1ccc([C@@H](C[C@H]2CCC(=O)C2)C(=O)Nc2cnccn2)cc1Cl,inactive,
O=C(O)CN(CC(=O)O)CC(=O)O,inactive,
CC1(C)C(=O)NC(=O)N1CO,inactive,
CC(C)c1cccc(C(C)C)c1NC(=O)NS(=O)(=O)c1cc(C(C)(C)O)co1,inactive,
CCCC(=O)O,inactive,
C=CCCCCCCCCCCCC,inactive,
CCCCC(CC)COP(=O)(OCC(CC)CCCC)OCC(CC)CCCC (centres undefined),,20 µM (active)
NC1CCCCC1,inactive,
CC(=O)CC(c1ccccc1)c1c(O)c2ccccc2oc1=O (centres undefined),inactive,
C=CCc1ccc(OC)c(OC)c1,inactive,
CC(C)OC(=O)C(C)(C)Oc1ccc(C(=O)c2ccc(Cl)cc2)cc1,inactive,
CCCCCCCCCC[N+](C)(C)[O-],inactive,
CCCCCCCC(=O)OC,inactive,
Oc1ccc(O)cc1,inactive,
CSc1ccc(Oc2ccc(S(N)(=O)=O)cc2CN(C)C)cc1C,,12.2 µM (active)
CCc1cc(C2=C(C(=O)O)N(c3ccccc3C(F)(F)F)S(=O)(=O)c3ccccc32)cc2c1OCO2,inactive,
NCCOCCOCCN,inactive,
S=c1[nH]c2ccccc2s1,inactive,
O=C(N[C@@H](c1ccccc1)[C@@H]1CCCCN1)c1cccc(C(F)(F)F)c1Cl,inactive,
O=C1CCCCC1,inactive,
Cc1ccc(C(C)(C)C)c(O)c1,inactive,
CCN(CC)CCOc1ccc(C(=C(Cl)c2ccccc2)c2ccccc2)cc1,,13 µM (active)
CC(=O)[C@@]1(O)CC[C@H]2[C@@H]3CCC4=CC(=O)CC[C@]4(C)[C@H]3CC[C@@]21C,,26.6 µM (active)
CCCCC(CC)CO (centres undefined),inactive,
CC(=O)O[C@]1(C(C)=O)CC[C@H]2[C@@H]3C=C(Cl)C4=CC(=O)[C@@H]5C[C@@H]5[C@]4(C)[C@H]3CC[C@@]21C,,14.7 µM (active)
COc1ccc(OC(F)(F)F)cc1CN[C@H]1CCCN[C@H]1c1ccccc1,,20 µM (active)
CC(COCC(C)OC(=O)c1ccccc1)OC(=O)c1ccccc1 (centres undefined),inactive,
Cc1occc(=O)c1O,inactive,
O=C(O)c1[nH]n(-c2ccc(S(=O)(=O)O)cc2)c(=O)c1N=Nc1ccc(S(=O)(=O)O)cc1,inactive,
